Assay [1] addresses Voltage-gated inwardly rectifying potassium channel KCNH2 (Homo sapiens) (UniProt Q12809). In words: qHTS Assay for Small Molecule Inhibitors of the Human hERG Channel Activity (AID 588834).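 Note: lower thallium flux fluorescence means stronger hERG block; nearly all actives have a fitted effect of over 50% in size.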 A digest of the protocol: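 Measured: FluxOR fluorescence after thallium stimulation in U2OS cells transduced with hERG by baculovirus. Compounds pre-incubated around 10 min; medium Opti-MEM with 2% FCS. AC50 from Hill equation.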
(In general: qHTS replaces the single test concentration by a dilution series.)

Assay [2] deals with Luciferin 4-monooxygenase (Photinus pyralis) (UniProt P08659). The assay is described as follows: Biochemical firefly luciferase enzyme assay for NPC (AID 624030). Note: nearly all actives have a fitted effect of over 70% in size. A digest of the protocol: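 Counter-screen for direct inhibition of the luciferase enzyme by approved-drug library compounds, run at 10 nM enzyme in 50 mM Tris acetate (final). Luminescence was read within 5 min of enzyme-buffer addition and normalized to PTC124 versus DMSO (0%).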
Sequence of Luciferin 4-monooxygenase (Photinus pyralis) (P08659 whole entry, looked up): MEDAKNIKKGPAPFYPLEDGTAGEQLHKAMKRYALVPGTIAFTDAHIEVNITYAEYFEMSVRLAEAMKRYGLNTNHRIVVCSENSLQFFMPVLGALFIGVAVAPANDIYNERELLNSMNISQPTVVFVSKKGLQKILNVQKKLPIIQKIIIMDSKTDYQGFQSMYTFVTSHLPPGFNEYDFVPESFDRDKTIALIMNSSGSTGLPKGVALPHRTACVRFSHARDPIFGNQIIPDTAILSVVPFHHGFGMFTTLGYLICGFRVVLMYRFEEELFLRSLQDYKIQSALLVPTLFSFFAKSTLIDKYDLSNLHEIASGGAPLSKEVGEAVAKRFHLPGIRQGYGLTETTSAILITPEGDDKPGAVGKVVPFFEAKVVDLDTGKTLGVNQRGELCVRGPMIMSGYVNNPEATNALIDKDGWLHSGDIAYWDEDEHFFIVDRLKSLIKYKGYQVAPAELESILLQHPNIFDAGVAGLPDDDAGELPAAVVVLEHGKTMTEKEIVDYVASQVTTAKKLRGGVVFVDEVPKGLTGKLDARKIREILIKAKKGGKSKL

A short description of assay [3]: S16 Schwann cell viability assay (CellTiter-Glo assay) (AID 624031). Note: nearly all actives have a fitted effect of over 70% in size. In a few lines: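 Native S16 rat Schwann cells, 500-750 cells/well in DMEM with 10% FBS, dosed with compound after overnight culture and incubated 24h at 37 degree Celsius/5% CO2. Viability by CellTiter-Glo luminescence; % activity normalized to no-cell wells and DMSO-treated cells.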
A general note: Cellular ATP, detected with luciferase, serves as a proxy for viable cell number.

A short description of assay [4]: S16 Schwann cell PMP22 intronic element firefly luciferase assay (AID 624032). Note: nearly all actives have a fitted effect of over 30% in size. A digest of the protocol: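 Rat S16 Schwann cells stably carrying a PMP22 intronic element-driven Fluc reporter were seeded overnight, then exposed to compounds for 24 h at 37 °C. Luminescence was normalized to PTC124 (positive control) and DMSO (0% activity).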
Assay [5] in a line: S16 Schwann cell PMP22 intronic element beta-lactamase assay (AID 624044; calls by dose curve; note: nearly all actives have a fitted effect of over 15% in size). A digest of the protocol: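 Rat S16 Schwann cells with beta-Lac driven by a PMP22 intronic element, compound-treated 24 h at 37 °C. LiveBLAzer FRET B/G read: 460 nm normalized to potassium clavulanate vs DMSO; 535 nm FRET as viability; concentration-effect curves classified.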

The structures appear in SMILES notation. Records with an inconclusive call do not appear. Values without a mark were called inactive. The source made the active and inactive calls. Unless noted, calls come from the whole dose curve; as a rule, active = well fitted curve in the direction sought with a large enough effect; inconclusive = small, poorly fitted or top-dose-only effect, or another doubt; inactive = no such curve, though single readings can be large; an effect the other way counts as inactive or inconclusive. Non-standard residues stand in square brackets, D forms with d. Residues, ends and D or L forms follow the SMILES beside them. Orn = NCCC[C@H](N)C(=O)O
Potency is the fitted concentration of half-maximal effect.

Sequence of Voltage-gated inwardly rectifying potassium channel KCNH2 (Homo sapiens) (Q12809 whole entry, looked up): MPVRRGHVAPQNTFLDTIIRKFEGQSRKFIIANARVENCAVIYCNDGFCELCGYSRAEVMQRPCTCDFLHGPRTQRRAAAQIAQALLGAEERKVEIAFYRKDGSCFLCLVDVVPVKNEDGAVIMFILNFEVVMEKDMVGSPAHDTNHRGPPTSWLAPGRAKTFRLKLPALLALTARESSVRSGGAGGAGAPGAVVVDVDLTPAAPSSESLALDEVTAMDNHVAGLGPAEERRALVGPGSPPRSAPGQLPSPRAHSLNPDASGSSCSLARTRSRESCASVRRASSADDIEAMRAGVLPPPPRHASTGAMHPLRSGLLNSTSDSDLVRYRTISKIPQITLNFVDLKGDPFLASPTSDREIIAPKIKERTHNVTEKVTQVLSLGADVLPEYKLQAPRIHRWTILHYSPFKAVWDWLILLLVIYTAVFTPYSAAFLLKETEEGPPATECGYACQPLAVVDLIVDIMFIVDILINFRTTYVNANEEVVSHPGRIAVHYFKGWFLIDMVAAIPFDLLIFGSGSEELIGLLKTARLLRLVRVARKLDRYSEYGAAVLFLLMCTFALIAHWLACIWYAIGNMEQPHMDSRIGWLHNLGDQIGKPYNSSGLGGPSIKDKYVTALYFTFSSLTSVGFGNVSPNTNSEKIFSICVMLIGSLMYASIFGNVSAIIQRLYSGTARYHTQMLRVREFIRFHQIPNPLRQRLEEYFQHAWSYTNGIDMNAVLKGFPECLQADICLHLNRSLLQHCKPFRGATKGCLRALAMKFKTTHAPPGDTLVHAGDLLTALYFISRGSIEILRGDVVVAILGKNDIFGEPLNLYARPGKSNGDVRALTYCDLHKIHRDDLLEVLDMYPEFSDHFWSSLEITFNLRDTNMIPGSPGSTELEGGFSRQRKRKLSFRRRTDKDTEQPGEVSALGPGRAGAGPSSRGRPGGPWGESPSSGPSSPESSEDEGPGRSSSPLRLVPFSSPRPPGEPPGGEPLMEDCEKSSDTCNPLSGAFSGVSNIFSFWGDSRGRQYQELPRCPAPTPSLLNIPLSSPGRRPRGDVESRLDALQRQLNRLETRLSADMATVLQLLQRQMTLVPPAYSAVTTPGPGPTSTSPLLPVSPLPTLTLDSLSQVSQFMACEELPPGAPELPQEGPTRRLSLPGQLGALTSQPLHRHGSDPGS

For `CC(=O)O[C@]1(C(C)=O)CC[C@H]2[C@@H]3CCC4=CC(=O)CC[C@]4(C)[C@@]3(F)[C@@H](O)C[C@@]21C`, the Potency entry in assay [1] is “inactive”.
As for `CCCCC(=O)O[C@]1(C(=O)CO)[C@H](C)C[C@H]2[C@@H]3CCC4=CC(=O)C=C[C@]4(C)[C@@]3(F)[C@@H](O)C[C@@]21C`, the Potency result in assay [1], in assay [2], in assay [3], in assay [4] and in assay [5] was “inactive” in each case.
`C[C@]12O[C@H](C[C@]1(O)CO)n1c3ccccc3c3c4c(c5c6ccccc6n2c5c31)CNC4=O`: the Potency result in assay [1] and in assay [2] was “inactive” each time. For the same molecule, the Potency in assay [3] is 10.2 µM (active).
`Cc1cc(C(=O)NNCc2ccccc2)no1`: the Potency entry in assay [1], in assay [2], in assay [3], in assay [4] and in assay [5] was “inactive” throughout.
As to `CN=C(NC#N)Nc1ccc(C2=NNC(=O)C[C@@H]2C)cc1`, in assay [1], the Potency result was “inactive”.
For `CCCCC(=O)N(Cc1ccc(-c2ccccc2-c2nn[nH]n2)cc1)[C@@H](C(=O)O)C(C)C`, the Potency entry in assay [1] was “inactive”.
Same read-out and setting: then `CO[C@@H]1[C@@H](O[C@@H]2O[C@H](C)[C@@H](O[C@H]3C[C@@](C)(O)[C@@H](O)[C@H](C)O3)[C@H](N(C)C)[C@H]2O)[C@@H](CC=O)C[C@@H](C)[C@@H](O[C@@H]2CC[C@H](N(C)C)[C@@H](C)O2)/C=C/C=C/C[C@@H](C)OC(=O)C[C@H]1O`, with “inactive”.
Still for that read-out and setting: for `CC1(C)S[C@@H]2[C@H](NC(=O)C(C(=O)O)c3ccsc3)C(=O)N2[C@H]1C(=O)O` (stereo not given in full) the value was “inactive”; for `C[C@H](CCC(=O)O)[C@H]1CC[C@H]2[C@@H]3[C@H](O)C[C@@H]4C[C@H](O)CC[C@]4(C)[C@H]3CC[C@]12C`, “inactive”; for `NCc1ccccc1CC(=O)N[C@@H]1C(=O)N2C(C(=O)O)=C(CSc3nnnn3CC(=O)O)CS[C@H]12`, “inactive”.
As for `COC(=O)[C@H]1[C@H]2C[C@@H]3c4[nH]c5ccccc5c4CCN3C[C@H]2C[C@@H](OC(=O)c2cc(OC)c(OC)c(OC)c2)[C@@H]1OC`, the Potency in assay [1] is 0.355 µM (active); in assay [3], 5.1 µM (active); in assay [4] it was 0.907 µM (active); in assay [5], 3.98 µM (active). For the same molecule, in assay [2], the Potency entry is “inactive”.
Regarding `CCOc1ccc(N=Nc2ccc(N)cc2N)cc1`, in assay [1], the Potency entry was “inactive”. In assay [2], the Potency was 0.203 µM (active).
Regarding `NC(=O)c1ncn(C2OC(CO)C(O)C2O)n1` (stereo not given), the Potency entry in assay [1], in assay [2], in assay [3], in assay [4] and in assay [5] was “inactive” in each case.
Regarding `COc1cc(-c2ccc(-[n+]3nc(-c4ccccc4)nn3-c3ccc([N+](=O)[O-])cc3)c(OC)c2)ccc1-[n+]1nc(-c2ccccc2)nn1-c1ccc([N+](=O)[O-])cc1`, the Potency result in assay [1] and in assay [2] was “inactive” each time.
In the case of `NC1C2CN(c3nc4c(cc3F)c(=O)c(C(=O)O)cn4-c3ccc(F)cc3F)CC12` (stereo not given), the Potency result in assay [1], in assay [2], in assay [3], in assay [4] and in assay [5] was “inactive” in each case.
For `COc1ccc(C[C@H](N)C(=O)N[C@H]2[C@@H](O)[C@H](n3cnc4c(N(C)C)ncnc43)O[C@@H]2CO)cc1`, the Potency result in assay [1] was “inactive”.
The same measure, in the same setting: then `CC[C@H]1OC(=O)C[C@@H](O)[C@H](C)[C@@H](O[C@@H]2O[C@H](C)[C@@H](O)[C@H](N(C)C)[C@H]2O)[C@@H](CCN2C[C@H](C)C[C@H](C)C2)C[C@@H](C)C(=O)/C=C/C(C)=C/[C@@H]1CO[C@@H]1O[C@H](C)[C@@H](O)[C@@H](OC)[C@H]1OC`, with “inactive”; and `C/C1=C2N=C(/C=C3N=C(/C(C)=C4\[N-][C@@](C)([C@@H]5N=C1[C@](C)(CCC(=O)NCC(C)OP(=O)(O)O[C@H]1[C@@H](O)[C@@H](n6cnc7cc(C)c(C)cc76)O[C@@H]1CO)[C@H]5CC(N)=O)[C@@](C)(CC(N)=O)[C@@H]4CCC(N)=O)[C@@](C)(CC(N)=O)[C@@H]\3CCC(N)=O)C(C)(C)[C@@H]/2CCC(N)=O.CC(=O)O.[Co]` (stereo not given in full), with “inactive”; and `CC1(C)O[C@@H]2C[C@H]3[C@@H]4CCC5=CC(=O)C=C[C@]5(C)[C@H]4[C@@H](O)C[C@]3(C)[C@]2(C(=O)CO)O1`, with “inactive”.
Still for that read-out and setting: then `CC(C)C[C@@H]1NC(=O)[C@H](CCCN)NC(=O)[C@H](C(C)C)NC(=O)[C@@H]2CCCN2C(=O)[C@@H](Cc2ccccc2)NC(=O)[C@H](CC(C)C)NC(=O)[C@H](CCCN)NC(=O)[C@H](C(C)C)NC(=O)[C@@H]2CCCN2C(=O)[C@@H](Cc2ccccc2)NC1=O` (cyclo(V[Orn]L[dF]PV[Orn]L[dF]P)), with “inactive”.
`COC(=O)C1=C(C#N)NC(C)=C(C(=O)OC(C)C)C1c1cccc([N+](=O)[O-])c1` (stereo not given): the Potency result in assay [1], in assay [2] and in assay [3] was “inactive” in each case. Moreover, the Potency in assay [4] is 16.1 µM (active).
On to `OCCO[C@@H]1[C@@H](O)[C@H](O)[C@@H](CO)O[C@@H]1O`, for which, in assay [1], the Potency result is “inactive”.
Same read-out and setting: then `CO[C@H]1C[C@H](O[C@H]2[C@H](C)[C@@H](O[C@@H]3O[C@H](C)C[C@H](N(C)C)[C@H]3OC(C)=O)[C@@H](C)C[C@]3(CO3)C(=O)[C@H](C)[C@@H](OC(C)=O)[C@@H](C)[C@@H](C)OC(=O)[C@@H]2C)O[C@@H](C)[C@@H]1OC(C)=O`, with “inactive”.
With `Cc1c(C)c2c(c(C)c1O)CC[C@@](C)(CCC[C@@H](C)CCC[C@@H](C)CCCC(C)C)O2`, the Potency entry in assay [1], in assay [2], in assay [3], in assay [4] and in assay [5] was “inactive” each time.

The values are drawn from PubChem BioAssay (NCATS).
